Compounds with a hit are over-represented: about 3.4% of the library has one in this group of screens.
SIRT5 block = SIRT5 desuccinylase inhibitors, primary screen, biochemical, fluorescence imaging, single point, set 5. NAD-dependent protein deacylase sirtuin-5, mitochondrial (Homo sapiens), Q9NXA8. Purified SirT5, succinyl-peptide AMC, trypsin-coupled fluorescence. inhibition, % at 15 µM. 330,000 compounds, 1.1% hits. AID 652115, 2013; in the data active = inhibition above about 15%
Target sequence (Q9NXA8 whole entry, looked up): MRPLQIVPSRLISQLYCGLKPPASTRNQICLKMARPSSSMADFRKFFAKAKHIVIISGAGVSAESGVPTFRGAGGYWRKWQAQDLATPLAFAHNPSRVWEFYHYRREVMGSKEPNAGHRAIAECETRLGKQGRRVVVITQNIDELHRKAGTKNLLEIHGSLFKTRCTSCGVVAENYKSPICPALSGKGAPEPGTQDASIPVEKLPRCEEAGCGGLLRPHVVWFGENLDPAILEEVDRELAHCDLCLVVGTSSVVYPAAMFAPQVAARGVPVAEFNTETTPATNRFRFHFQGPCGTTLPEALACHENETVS
PGC1a acetyl inh = inhibitors of PGC1a acetylation signal, primary screen, cell-based, U2OS, AlphaScreen, inhibitor mode; AlphaScreen anti-acetyl-lysine; with virally co-expressed GCN5 acetyltransferase; 350,000 compounds, 0.17% hits; inhibition, % at 15.6 µM; AID 651687, 2012;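 active = every replicate shows inhibition of at least 40%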
Ecoli rRNA inh = reduced GFP signal of wild-type E. coli, primary screen, bacterial rRNA inhibitor project, GFP/RFP fluorescence, OD600, single point; E. coli WT GFP vs humanized-ribosome RFP mutants, 24 h; active compounds read low; DMSO median 0, no signal -100; GFP signal change (wild-type ribosome), % (test concentration not listed); 350,000 compounds, 1.6% hits; AID 720706, 2013;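 active = significant combined selectivity score with lowered wild-type GFP, culture density cut under 30%, mutant RFP and density less affected; inactive = any of these conditions unmet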
EWS-Fli block = EWS/Fli-driven NR0B1 reporter inhibitors, primary screen, A673 cells, NR0B1 luciferase, luminescence, MLPCN library. 350,000 compounds, 0.67% hits. inhibition, % at 12.6 µM. viability-normalised;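 active = mean inhibition of at least 50% after viability correction, with every replicate also passing that limit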;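 also: firefly luciferase signal divided by Alamar Blue viability fluorescence both relative to DMSO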
PAX8 reporter = inhibitors of PAX8-driven TPO luciferase reporter, primary screen, RMG-I cells, single concentration; 360,000 compounds, 1.2% hits; inhibition, % at 12.6 µM; SteadyGlo, 24 h;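 active = mean replicate inhibition at least 60% with every replicate also reaching 60%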;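 also: luciferase light reporting Pax8 driven TPO promoter activity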
LGR2 inh = inhibitors of bursicon-induced LGR2 CRE-luciferase signal, primary screen, cell-based, HEK293, CRE-luciferase reporter, bursicon stimulation | bursicon-stimulated, 4 h | inhibition, % at 9.99 µM | 380,000 compounds, 0.35% hits | Drosophila bursicon receptor LGR2 (rickets);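 active = drop in luminescence signal, shown as inhibition above about 50% in the replicate tests, limit read from the data, passing the limit was not always enough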;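 also: agonist challenge used bursicon conditioned medium at about half maximal strength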
Of the large screens only hits and unclear results are named; the others gave an inactive call; ! = not active in a repeat.

CCC(O)(CC)C(=O)NN(C(=O)CCl)c1ccccc1	none (no result: PGC1a acetyl inh)
CCOc1cc(/C=N/NC(=O)c2ccccc2OCc2ccc(F)cc2)ccc1O	Ecoli rRNA inh -21.2 (no result: PGC1a acetyl inh)
O=S(=O)(c1ccc(F)cc1)c1nc(-c2ccco2)oc1Nc1ccccc1	SIRT5 block 112
CCCCCCCC[n+]1cccc2c3ccccc3ccc21	PAX8 reporter 81.5
Cc1ccc(/C=C/C(=O)N(Cc2cccs2)C2CCS(=O)(=O)C2)cc1 (stereo not given)	Ecoli rRNA inh -29
Cc1ccc(S(=O)(=O)N(C)C[C@H]2OCCCC[C@H](C)Oc3ccc(NS(=O)(=O)c4ccc(F)cc4)cc3C(=O)N([C@@H](C)CO)C[C@@H]2C)cc1	PAX8 reporter 72
C[C@@H]1CN([C@H](C)CO)C(=O)c2cc(NC(=O)NC3CCCCC3)ccc2O[C@@H]1CN(C)Cc1ccc(C(=O)Nc2ccccc2N)cc1	none (no result: SIRT5 block, PGC1a acetyl inh, EWS-Fli block, PAX8 reporter)
Cc1ccc(S(=O)(=O)N2CCN(CC(=O)Nc3ccc4c(c3)CCC4)CC2)cc1C	none (no result: SIRT5 block, Ecoli rRNA inh, EWS-Fli block)
C[C@@H](O)C#Cc1ccc2c(c1)O[C@H](CN(C)Cc1ccc(-c3ccccc3)cc1)[C@@H](C)CN([C@@H](C)CO)S2(=O)=O	SIRT5 block 26.6, PAX8 reporter 102.6
CCc1nnc(NC(=O)C2Cc3ccccc3CN2S(=O)(=O)CC)s1 (stereo not given)	none
COc1ccccc1-c1ccc2c(c1)[C@@H]1[C@@H](CCN1C(=O)C1CCCCC1)[C@@H](CO)N2	PAX8 reporter 105 (no result: Ecoli rRNA inh, LGR2 inh)
O=C(C[C@@H]1C=C[C@@H](NC(=O)NC2CCCCC2)[C@@H](CO)O1)NCc1ccccc1	none (no result: SIRT5 block, Ecoli rRNA inh)
COc1ccc(S(=O)(=O)N(C)C[C@@H]2OCc3ccccc3-c3c(n(C)c4ccccc34)C(=O)N([C@H](C)CO)C[C@H]2C)cc1	SIRT5 block 16 (no result: PAX8 reporter)
COc1ccc(NC(=O)C2(C)Cc3c(-c4ccc(C(N)=O)cc4)ccnc3O2)cc1OC (stereo not given)	SIRT5 block 17.9
O=C(O)C[C@@H]1C[C@H]2c3cc(NC(=O)C4CCOCC4)ccc3O[C@H]2[C@@H](CO)O1	none (no result: EWS-Fli block)
C[C@@H]1CN([C@@H](C)CO)C(=O)CCCn2nncc2CO[C@H]1CN(C)S(=O)(=O)c1ccc2c(c1)OCCCO2	SIRT5 block 20.5!
C[C@H]1CN([C@@H](C)CO)C(=O)c2c(c3ccccc3n2C)-c2ccccc2CO[C@@H]1CN(C)Cc1cccc(F)c1	SIRT5 block 18 (no result: PGC1a acetyl inh)
CC(C)C[C@@H](CN1CCC[C@H]1CN1C(=O)C(=O)NC[C@@H]1Cc1ccc(O)cc1)N1C[C@H](Cc2ccccc2)N(CC2CCCCCC2)C(=O)C1=O	none (no result: PGC1a acetyl inh)
CCOc1ccccc1N(CC(=O)Nc1ccc(OC)cc1OC)S(=O)(=O)c1ccccc1	none (no result: LGR2 inh)
C[C@H](CO)N1C[C@H](C)[C@@H](CN(C)C(=O)CC2CC2)Oc2ncc(C#CC(C)(C)O)cc2C1=O	none (no result: PAX8 reporter)
CCOC(=O)N1CCN(S(=O)(=O)c2ccc(C(=O)NNc3nc4c(C)cccc4s3)cc2)CC1	PAX8 reporter 81
CC(=O)Nc1ccc2c(c1)CC(=O)N(C)C[C@@H](C)[C@H](CN(C)C(=O)NC(C)C)O2	none (no result: SIRT5 block, PGC1a acetyl inh, EWS-Fli block, PAX8 reporter, LGR2 inh)
COc1ccccc1C#Cc1ccc2c(c1)O[C@H](CN(C)Cc1cccnc1)[C@H](C)CN([C@@H](C)CO)S2(=O)=O	PAX8 reporter 87
O=C(c1ccc(Cl)cc1)C(Cn1cncn1)C(Sc1ccccc1)c1ccccc1 (stereo not given)	PGC1a acetyl inh 61 (no result: SIRT5 block, Ecoli rRNA inh, EWS-Fli block, PAX8 reporter, LGR2 inh)
Cc1cc(C)n(C(=O)CNC(=O)c2cccs2)n1	SIRT5 block 23 (no result: EWS-Fli block)
COC(=O)c1c(NC(=O)C(C)(C)C)sc2c1C(C(=O)OC)CC2 (stereo not given)	none (no result: SIRT5 block, Ecoli rRNA inh, EWS-Fli block, LGR2 inh)
Nc1ncnc2c(C3OC(CO)C(O)C3O)scc12 (stereo not given)	PAX8 reporter 114, LGR2 inh 98 (no result: SIRT5 block)
Cc1ccc(NC(=O)c2ccc(Nc3c([N+](=O)[O-])cc([N+](=O)[O-])cc3[N+](=O)[O-])cc2)cc1	LGR2 inh 85 (no result: PGC1a acetyl inh)
O=[N+]([O-])c1cccc(-c2nnc(-c3ccccc3)o2)c1	none
CCc1cccc(NC(=O)CCC(=O)N2CCSc3ccccc32)c1	Ecoli rRNA inh -24

Bioassay records as filed in PubChem BioAssay.
